# Measurements published in PubChem BioAssay (Tox21).
# Results filed as inconclusive are left out. Where a call stands in place of a potency, no number is given. A number with no mark means an inactive call. The source made the active and inactive calls. Unless noted, calls follow the shape of the dose curve; as a rule, active = well fitted curve in the direction sought with a large enough effect in the repeat runs; inconclusive = weak or mixed curves; inactive = no such curve, though single readings can be large; an effect the other way counts as inactive or inconclusive.
# Key:
# [1] = qHTS assay to identify small molecule agonists of the peroxisome proliferator-activated receptor delta (PPARd) signaling pathway - cell viability counter screen (AID 743211); also: nearly all actives have a fitted effect of over 55% in size; also: potency is read from the fitted curve at half-maximal effect
# Summary of the method: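 Following 5 h plating at 37 C and 5% CO2, PPARd UAS-bla HEK293H cells took up test compounds for 17 h. Viability was quantified by luminescence 30 min after CellTiter-Glo addition at room temperature.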
# [2] = target: Peroxisome proliferator-activated receptor delta (Homo sapiens) (UniProt Q03181); experiment: qHTS assay to identify small molecule agonists of the peroxisome proliferator-activated receptor delta (PPARd) signaling pathway (AID 743212; calls by dose curve)
# Sequence of Peroxisome proliferator-activated receptor delta (Homo sapiens) (Q03181 whole entry, looked up): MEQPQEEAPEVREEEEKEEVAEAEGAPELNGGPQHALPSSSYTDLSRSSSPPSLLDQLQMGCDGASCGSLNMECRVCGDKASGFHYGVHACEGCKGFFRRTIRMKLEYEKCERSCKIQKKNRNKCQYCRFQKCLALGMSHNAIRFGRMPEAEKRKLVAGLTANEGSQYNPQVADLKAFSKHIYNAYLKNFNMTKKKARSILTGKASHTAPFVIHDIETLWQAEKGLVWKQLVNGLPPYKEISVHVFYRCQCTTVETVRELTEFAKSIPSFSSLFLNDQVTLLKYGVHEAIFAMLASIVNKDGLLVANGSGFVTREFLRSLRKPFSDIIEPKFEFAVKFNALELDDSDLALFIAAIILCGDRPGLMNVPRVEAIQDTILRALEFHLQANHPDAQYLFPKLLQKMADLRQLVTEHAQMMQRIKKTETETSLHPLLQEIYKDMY
# Summary of the method: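 Quantitative high-throughput agonist screen in a HEK293H beta-lactamase reporter line under UAS control. Compounds in DMSO, at 37 C. Fluorescence read after 2 h with FRET substrate at room temperature.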
# [3] = qHTS assay to identify small molecule antagonists of the peroxisome proliferator-activated receptor delta (PPARd) signaling pathway - cell viability counter screen (AID 743213); also: nearly all actives have a fitted effect of over 50% in size
# Summary of the method: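 PPARd-bla HEK293H cells were treated with compounds plus agonist L165041 (300 nM final) for 17 h at 37 C. Viability was then read in the same wells by CellTiter-Glo luminescence after 30 min at room temperature.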
# [4] = target: Peroxisome proliferator-activated receptor delta (Homo sapiens) (UniProt Q03181); experiment: qHTS assay to identify small molecule antagonists of the peroxisome proliferator-activated receptor delta (PPARd) signaling pathway (AID 743215; active = well fitted inhibition curve with a large enough effect in the signal ratio in the repeat runs, not every such curve was filed as active; the % refers to the signal ratio;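 also: cells stimulated with agonist L165041 at 300 nM final during compound exposure; series mostly up to about 62 µM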)
# Summary of the method: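 HEK293H UAS-bla, PPARd; agonist L165041 300 nM final with cpd in DMSO; 37 C 17 h; FRET substrate, RT 2 h; fluorescence intensity.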
# [5] = target: Bile acid receptor (Homo sapiens) (UniProt Q96RI1); experiment: qHTS assay to identify small molecule antagonists of the farnesoid-X-receptor (FXR) signaling pathway (AID 743217; active = well fitted inhibition curve with a large enough effect in the signal ratio in the repeat runs, not every such curve was filed as active; the % refers to the signal ratio)
# Sequence of Bile acid receptor (Homo sapiens) (Q96RI1 whole entry, looked up): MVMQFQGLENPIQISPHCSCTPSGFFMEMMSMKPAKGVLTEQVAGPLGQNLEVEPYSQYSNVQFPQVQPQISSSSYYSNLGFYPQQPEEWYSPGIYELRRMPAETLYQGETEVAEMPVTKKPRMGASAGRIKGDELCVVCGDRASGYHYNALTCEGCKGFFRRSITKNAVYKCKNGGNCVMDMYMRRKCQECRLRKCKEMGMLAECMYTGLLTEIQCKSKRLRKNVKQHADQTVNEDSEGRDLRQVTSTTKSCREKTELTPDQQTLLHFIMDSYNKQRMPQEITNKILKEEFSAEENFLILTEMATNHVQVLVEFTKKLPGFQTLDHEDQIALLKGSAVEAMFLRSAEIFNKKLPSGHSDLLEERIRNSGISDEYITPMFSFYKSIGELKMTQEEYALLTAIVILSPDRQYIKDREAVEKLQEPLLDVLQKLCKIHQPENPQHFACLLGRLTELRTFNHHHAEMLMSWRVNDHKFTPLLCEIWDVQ
# Summary of the method: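 GeneBLAzer FXR-UAS-bla HEK 293T, CDCA-stimulated (50 uM final). Compound treatment 16 h, 37 °C. Detection: beta-lactamase cleavage of B/G FRET substrate, fluorescence.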
# [6] = qHTS assay to identify small molecule agonists of the farnesoid-X-receptor (FXR) signaling pathway - cell viability counter screen (AID 743218); also: nearly all actives have a fitted effect of over 45% in size
# Summary of the method: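 Parallel cytotoxicity test: compound-treated (16 h, 37 C) HEK 293T FXR-bla reporter cells were lysed with CellTiter-Glo and luminescence recorded.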
# [7] = target: Bile acid receptor (Homo sapiens) (UniProt Q96RI1); experiment: qHTS assay to identify small molecule agonists of the farnesoid-X-receptor (FXR) signaling pathway (AID 743220; active = well fitted activation curve with a large enough effect in the signal ratio in the repeat runs, not every such curve was filed as active; the % refers to the signal ratio)
# Summary of the method: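 Beta-lactamase reporter under UAS control in GeneBLAzer FXR HEK 293T cells (5000/well) measured with LiveBLAzer FRET substrate after 2 h at room temperature. Compound exposure lasted 16 h at 37C.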
# [8] = qHTS assay to identify small molecule antagonists of the farnesoid-X-receptor (FXR) signaling pathway - cell viability counter screen (AID 743221; active = well fitted cell-killing curve with a large enough effect in the repeat runs, not every such curve was filed as active; also: nearly all actives have a fitted effect of over 50% in size)
# Summary of the method: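 Compound effects on cell number were measured as CellTiter-Glo luminescence in HEK 293T cells expressing FXR-UAS-bla, after 16 h at 37 C with 50 uM CDCA (final).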
# [9] = target: Vitamin D3 receptor (Homo sapiens) (UniProt P11473); experiment: qHTS assay to identify small molecule agonists of the vitamin D receptor (VDR) signaling pathway (AID 743222; calls by dose curve)
# Sequence of Vitamin D3 receptor (Homo sapiens) (P11473 whole entry, looked up): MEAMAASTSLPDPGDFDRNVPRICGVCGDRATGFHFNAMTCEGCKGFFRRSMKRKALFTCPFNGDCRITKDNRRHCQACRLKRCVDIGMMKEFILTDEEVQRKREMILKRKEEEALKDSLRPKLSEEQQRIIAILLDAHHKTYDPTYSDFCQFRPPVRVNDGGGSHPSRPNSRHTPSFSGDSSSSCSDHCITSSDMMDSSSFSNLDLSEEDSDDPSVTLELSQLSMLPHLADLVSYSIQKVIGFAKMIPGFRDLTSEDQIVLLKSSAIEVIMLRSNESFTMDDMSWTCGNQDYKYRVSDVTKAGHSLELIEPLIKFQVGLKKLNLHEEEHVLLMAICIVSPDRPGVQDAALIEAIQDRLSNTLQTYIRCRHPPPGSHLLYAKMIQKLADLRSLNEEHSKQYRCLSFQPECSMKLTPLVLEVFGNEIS
# Summary of the method: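 In VDR-bla cells, compound-induced beta-lactamase expression is quantified by FRET substrate fluorescence. Treatment lasts 16 h at 37C; substrate develops 2 h at room temperature.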
# [10] = target: Vitamin D3 receptor (Homo sapiens) (UniProt P11473); experiment: qHTS assay to identify small molecule antagonists of the vitamin D receptor (VDR) signaling pathway (AID 743223; active = well fitted inhibition curve with a large enough effect in the signal ratio in the repeat runs, not every such curve was filed as active; the % refers to the signal ratio)
# Summary of the method: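 Beta-lactamase activity in VDR-bla cells is measured by FRET substrate fluorescence (2 h, room temperature) after cells spend 16 h at 37C with test compound and 3 nM final 1alpha,25-dihydroxyvitamin D3.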
SMILES,Potency [1],outcome [2],Potency [3],Potency [4],Potency [5],Potency [6],outcome [7],Potency [8],outcome [9],outcome [10]
c1ccoc1,inactive,inactive,inactive,inactive,inactive,inactive,inactive,inactive,inactive,inactive
O=S(=O)(O)C(F)(F)C(F)(F)C(F)(F)C(F)(F)F,inactive,,,,,,,,,
CCCN(CC1CC1)c1c([N+](=O)[O-])cc(C(F)(F)F)cc1[N+](=O)[O-],inactive,inactive,inactive,inactive,inactive,inactive,inactive,inactive,,
CC1C(=O)C[C@]2(C(C)C)C[C@H]12 (stereo not given in full),inactive,inactive,inactive,inactive,inactive,inactive,inactive,inactive,inactive,inactive
CC(Cl)Cl,inactive,inactive,inactive,inactive,inactive,inactive,inactive,inactive,inactive,inactive
Nc1ccc(N=Nc2ccc(-c3ccc(N=Nc4c(S(=O)(=O)O)cc5cc(S(=O)(=O)O)c(N=Nc6ccccc6)c(O)c5c4N)cc3)cc2)c(N)c1,inactive,inactive,,,,,,,,
NC(=O)C(Cl)(Cl)Cl,inactive,inactive,inactive,inactive,inactive,inactive,inactive,,inactive,inactive
Clc1cccc(SC2CCNCC2)n1,inactive,inactive,inactive,inactive,inactive,inactive,inactive,inactive,,
CCC(C)(NC(=O)c1cc(Cl)c(C)c(Cl)c1)C(=O)CCl (stereo not given),49.3 µM (active),,,,,,,,,
CCCCCCCCCC(=O)O[C@H]1CC[C@H]2[C@@H]3CCC4=CC(=O)CC[C@@H]4[C@H]3CC[C@]12C,inactive,inactive,inactive,inactive,inactive,inactive,inactive,inactive,,
O=C(O)CC(Cl)C(=O)O (stereo not given),inactive,inactive,inactive,inactive,inactive,inactive,inactive,inactive,,
O=C(CBr)OCc1ccccc1,inactive,inactive,inactive,inactive,inactive,inactive,inactive,inactive,inactive,inactive
COC(N)=O,inactive,inactive,inactive,inactive,inactive,,inactive,inactive,inactive,
CC(C)(OO)c1ccccc1,inactive,inactive,inactive,inactive,inactive,inactive,inactive,,inactive,
COCCOCCO,inactive,inactive,,,,,,,,
O=C(CBr)c1ccccc1,inactive,inactive,inactive,inactive,inactive,inactive,inactive,inactive,,
Nc1nc(N)nc(N)n1,inactive,inactive,inactive,inactive,inactive,,inactive,inactive,inactive,
CCCC(=O)Cl,inactive,inactive,inactive,inactive,inactive,inactive,inactive,,inactive,inactive
C=CCC1([C@H](C)CCC)C(=O)NC(=O)NC1=O,inactive,inactive,inactive,inactive,inactive,,inactive,inactive,inactive,
CCOc1ccc(C(C)(C)COCc2cccc(Oc3ccccc3)c2)cc1,inactive,inactive,inactive,inactive,inactive,,inactive,inactive,inactive,
CC(C)=CCOc1c2occc2cc2ccc(=O)oc12,inactive,inactive,inactive,inactive,inactive,inactive,inactive,inactive,inactive,
CCCCNP(N)(N)=S,inactive,inactive,inactive,inactive,inactive,,inactive,inactive,inactive,inactive
CCOP(=S)(OCC)SCSCC,inactive,inactive,inactive,inactive,inactive,inactive,inactive,inactive,inactive,
Cn1sc(Cl)cc1=O,inactive,inactive,inactive,inactive,inactive,inactive,inactive,inactive,inactive,
O=[N+]([O-])C(Br)(CO)CO,inactive,inactive,inactive,inactive,inactive,inactive,inactive,inactive,,
COc1cc(CC(C)N)cc2c1OCO2 (stereo not given),inactive,inactive,inactive,inactive,inactive,inactive,inactive,,,
CCOP(=S)(OCC)Oc1nc(Cl)c(Cl)cc1Cl,inactive,inactive,inactive,inactive,inactive,inactive,inactive,inactive,inactive,inactive
